Data: PubChem BioAssay AID1159580 (chemical genetic matrix, 2015)
Hit rate of the full screen: of about 5,500 compounds, about 2,000 (36%) were called active. Inconclusive results (about 18%) are left out. Rule as the data show it: active = normalized growth mostly below about 0.91 (no sharp cut-off); inconclusive = no clear call, values can overlap the other calls; inactive = mostly above about 0.92. Some of the results follow.

Assay: chemical genetic growth profiling, strain panel (AID 1159580);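 also: tested at 20 µM; growth read once vehicle control cultures reached saturation at 30 °C; 1 = growth at the plate median or of vehicle wells; lower values mean less growth of the strain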
Conditions: growth OD

Measured: normalized growth

C1N2CN3CN1CN(C2)C3
inactive: S. cerevisiae deletion strains, locus YJR075W, strain HOC1, active compounds read low 0.986 | S. cerevisiae deletion strains, locus YKL068W, active compounds read low 0.976 | S. cerevisiae deletion strains, locus YKL085W, strain MDH1 (second series), active compounds read low 0.987 | S. cerevisiae deletion strains, locus YKL085W, strain MDH1, active compounds read low 0.987 | S. cerevisiae deletion strains, locus YKL160W, strain elf1, active compounds read low 0.973 | S. cerevisiae deletion strains, locus YKL190W, strain CNB1, active compounds read low 0.98 | S. cerevisiae deletion strains, locus YKR001C, strain vps1, active compounds read low 0.965 | S. cerevisiae deletion strains, locus YKR026C, strain gcn3, active compounds read low 0.997 | S. cerevisiae deletion strains, locus YKR091W, strain srl3, active compounds read low 0.985 | S. cerevisiae deletion strains, locus YLL001W, strain dnm1, active compounds read low 0.93 | S. cerevisiae deletion strains, locus YLL026W, active compounds read low 0.993 | S. cerevisiae deletion strains, locus YLL041C, strain sdh2, active compounds read low 0.983 | S. cerevisiae deletion strains, locus YLR027C, strain aat2, active compounds read low 0.996 | S. cerevisiae deletion strains, locus YLR039C, strain RIC1, active compounds read low 0.899 | S. cerevisiae deletion strains, locus YLR058C, strain SHM2, active compounds read low 0.976 | S. cerevisiae deletion strains, locus YLR102C, strain apc9, active compounds read low 0.968 | S. cerevisiae deletion strains, locus YLR113W, strain HOG1, active compounds read low 0.906 | S. cerevisiae deletion strains, locus YLR221C, strain rsa3, active compounds read low 0.965 | S. cerevisiae deletion strains, locus YLR258W, strain gsy2, active compounds read low 0.994 | S. cerevisiae deletion strains, locus YLR262C, strain YPT6 (second series), active compounds read low 0.959 | S. cerevisiae deletion strains, locus YLR262C, strain YPT6, active compounds read low 0.889 | S. cerevisiae deletion strains, locus YLR268W, strain sec22, active compounds read low 0.957 | S. cerevisiae deletion strains, locus YLR320W, strain mms22, active compounds read low 0.961 | S. cerevisiae deletion strains, locus YLR330W, strain CHS5, active compounds read low 0.985 | S. cerevisiae deletion strains, locus YLR342W, strain FKS1 (second series), active compounds read low 0.991 | S. cerevisiae deletion strains, locus YLR342W, strain FKS1, active compounds read low 0.982 | S. cerevisiae deletion strains, locus YLR357W, strain rsc2, active compounds read low 0.971 | S. cerevisiae deletion strains, locus YLR370C, strain arc18, active compounds read low 0.988 | S. cerevisiae deletion strains, locus YLR371W, strain rom2, active compounds read low 0.98 | S. cerevisiae deletion strains, locus YLR384C, strain iki3, active compounds read low 0.989 | S. cerevisiae deletion strains, locus YLR418C, strain cdc73, active compounds read low 0.934 | S. cerevisiae deletion strains, locus YML016C, strain PPZ1, active compounds read low 0.983 | S. cerevisiae deletion strains, locus YML032C, strain rad52, active compounds read low 0.932 | S. cerevisiae deletion strains, locus YML120C, strain ndi1, active compounds read low 0.967 | S. cerevisiae deletion strains, locus YML124C, strain tub3, active compounds read low 0.982 | S. cerevisiae deletion strains, locus YMR058W, strain fet3, active compounds read low 0.998 | S. cerevisiae deletion strains, locus YMR078C, strain ctf18, active compounds read low 0.947 | S. cerevisiae deletion strains, locus YMR125W, strain sto1, active compounds read low 0.975 | S. cerevisiae deletion strains, locus YMR129W, active compounds read low 0.992 | S. cerevisiae deletion strains, locus YMR205C, strain PFK2, active compounds read low 0.959 | S. cerevisiae deletion strains, locus YMR223W, strain ubp8, active compounds read low 0.966 | S. cerevisiae deletion strains, locus YMR231W, strain pep5, active compounds read low 0.992 | S. cerevisiae deletion strains, locus YMR263W, strain SAP30, active compounds read low 0.97 | S. cerevisiae deletion strains, locus YMR307W, strain GAS1, active compounds read low 0.994 | S. cerevisiae deletion strains, locus YNL067W, strain RPL9B, active compounds read low 0.966 | S. cerevisiae deletion strains, locus YNL071W, strain lat1, active compounds read low 0.973 | S. cerevisiae deletion strains, locus YNL128W, strain TEP1, active compounds read low 0.981 | S. cerevisiae deletion strains, locus YNL153C, strain GIM3, active compounds read low 0.968 | S. cerevisiae deletion strains, locus YNL183C, strain NPR1, active compounds read low 0.972 | S. cerevisiae deletion strains, locus YNL209W, strain ssb2, active compounds read low 0.986 | S. cerevisiae deletion strains, locus YNL233W, strain BNI4, active compounds read low 0.99 | S. cerevisiae deletion strains, locus YNL248C, strain rpa49, active compounds read low 0.982 | S. cerevisiae deletion strains, locus YNL271C, strain bni1, active compounds read low 0.959 | S. cerevisiae deletion strains, locus YNL298W, strain CLA4, active compounds read low 0.923 | S. cerevisiae deletion strains, locus YNL307C, strain MCK1, active compounds read low 0.989 | S. cerevisiae deletion strains, locus YNL322C, strain KRE1 (second series), active compounds read low 0.983 | S. cerevisiae deletion strains, locus YNL322C, strain KRE1, active compounds read low 0.982 | S. cerevisiae deletion strains, locus YNR049C, strain mso1, active compounds read low 0.994 | S. cerevisiae deletion strains, locus YNR052C, strain pop2, active compounds read low 0.956 | S. cerevisiae deletion strains, locus YOL006C, strain TOP1, active compounds read low 0.931 | S. cerevisiae deletion strains, locus YOL012C, strain htz1 1.62 | S. cerevisiae deletion strains, locus YOL147C, strain pex11, active compounds read low 0.98 | S. cerevisiae deletion strains, locus YOR001W, strain rrp6, active compounds read low 1.01 | S. cerevisiae deletion strains, locus YOR061W, strain CKA2, active compounds read low 0.957 | S. cerevisiae deletion strains, locus YOR069W, strain VPS5, active compounds read low 0.998 | S. cerevisiae deletion strains, locus YOR070C, strain gyp1, active compounds read low 0.992 | S. cerevisiae deletion strains, locus YOR080W, strain dia2, active compounds read low 0.994 | S. cerevisiae deletion strains, locus YOR083W, strain WHI5, active compounds read low 0.961 | S. cerevisiae deletion strains, locus YOR106W, strain vam3, active compounds read low 0.986 | S. cerevisiae deletion strains, locus YOR136W, strain idh2, active compounds read low 0.989 | S. cerevisiae deletion strains, locus YOR144C, strain elg1, active compounds read low 0.984 | S. cerevisiae deletion strains, locus YOR184W, strain ser1, active compounds read low 1.02 | S. cerevisiae deletion strains, locus YOR265W, strain rbl2, active compounds read low 0.993 | S. cerevisiae deletion strains, locus YOR270C, strain vph1, active compounds read low 0.958 | S. cerevisiae deletion strains, locus YOR290C, strain snf2, active compounds read low 0.914 | S. cerevisiae deletion strains, locus YOR316C, strain cot1, active compounds read low 0.968 | S. cerevisiae deletion strains, locus YPL051W, strain arl3, active compounds read low 0.984 | S. cerevisiae deletion strains, locus YPL055C, strain LGE1, active compounds read low 0.977 | S. cerevisiae deletion strains, locus YPL078C, strain atp4, active compounds read low 0.965 | S. cerevisiae deletion strains, locus YPL106C, strain sse1, active compounds read low 0.967 | S. cerevisiae deletion strains, locus YPL240C, strain hsp82, active compounds read low 0.993 | S. cerevisiae deletion strains, locus YPL256C, strain CLN2, active compounds read low 0.948 | S. cerevisiae deletion strains, locus YPR119W, strain clb2, active compounds read low 0.983 | S. cerevisiae deletion strains, locus YPR141C, strain kar3, active compounds read low 0.95 | S. cerevisiae deletion strains, locus YPR163C, strain tif3, active compounds read low 0.984 | S. cerevisiae deletion strains, locus YPR167C, strain met16, active compounds read low 0.978 | S. cerevisiae deletion strains, strain wtn01, active compounds read low 0.959 | S. cerevisiae strains, strain wild type, active compounds read low 0.989
active: S. cerevisiae deletion strains, locus YKL009W, strain mrt4, active compounds read low 0.834 | S. cerevisiae deletion strains, locus YNL250W, strain rad50, active compounds read low 0.834 | S. cerevisiae deletion strains, locus YOR231W, strain MKK1, active compounds read low 0.794 | S. cerevisiae deletion strains, locus YPL241C, strain CIN2, active compounds read low 1.08 [resistant]
